Most compounds without a hit are left out; they make up all but 5.5% or so of the library.
uPA generation: inhibitors of cell surface uPA generation. AID 540303. cell surface uPA generation assay, qHTS. 330,000 compounds, 0.31% hits. Potency, µM (doses to about 38.3 µM), hits mostly inhibitors; active = well fitted inhibition curve with a large enough effect; inconclusive = small, poorly fitted or top-dose-only effect; inactive = no such curve, though single readings can be large or run the other way; tested in mouse RAW 264.7 cells; note: nearly all actives have a fitted effect of over 55% in size
BCR signal inh: inhibitors of chronic active B-cell receptor signaling; ABC-DLBCL IkBa-CBG/CBR reporter, luminescence ratio, 4 h; Potency, µM (top dose mostly 46.1 µM), actives largely listed as inhibitors; 340,000 compounds, 0.05% hits; active = well fitted inhibition curve with a large enough effect in the signal ratio, with a control signal flat, not every such curve was filed as active; inconclusive = small, poorly fitted or top-dose-only effect, or effect the other way, or a change in a side signal; the % refers to the signal ratio
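Compounds up to 46 uM were incubated four hours with TMD8 cells whose green CBG68 luciferase is fused to IkappaBalpha; red CBR luminescence normalised the signal, and concentration-effect curves were fitted to fusion, red and ratio data.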
a7 integrin act: activates integrin-mediated alleviation for muscular dystrophy; alpha7betagal myoblasts, beta-gal FDG fluorescence, 48 h; AID 624291; Potency, µM (titrated, usually from 38.3 µM), most hits filed as activators; 350,000 compounds, 0.064% hits; note: nearly all actives have a fitted effect of over 60% in size
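alpha7betagal+/- myoblasts (passage 13, 250/well) treated 48 h at 37C with compounds at 1:260 dilution of DMSO stock. Lysed, then beta-galactosidase activity read as FDG fluorescence (ex 480/em 540) after 30 min, with pre-read for autofluorescence.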
RORgamma inh: inhibitors of mouse ROR gamma transcriptional activity; Drosophila S2 Gal4-RORgamma UAS-luciferase reporter, 20 h; Potency, µM (highest dose often 53.6 µM), usual class: inhibitors; 310,000 compounds, 5.4% hits; AID 2551; note: nearly all actives have a fitted effect of over 60% in size
Target sequence (P51450 whole entry, looked up, the tested form may be a part): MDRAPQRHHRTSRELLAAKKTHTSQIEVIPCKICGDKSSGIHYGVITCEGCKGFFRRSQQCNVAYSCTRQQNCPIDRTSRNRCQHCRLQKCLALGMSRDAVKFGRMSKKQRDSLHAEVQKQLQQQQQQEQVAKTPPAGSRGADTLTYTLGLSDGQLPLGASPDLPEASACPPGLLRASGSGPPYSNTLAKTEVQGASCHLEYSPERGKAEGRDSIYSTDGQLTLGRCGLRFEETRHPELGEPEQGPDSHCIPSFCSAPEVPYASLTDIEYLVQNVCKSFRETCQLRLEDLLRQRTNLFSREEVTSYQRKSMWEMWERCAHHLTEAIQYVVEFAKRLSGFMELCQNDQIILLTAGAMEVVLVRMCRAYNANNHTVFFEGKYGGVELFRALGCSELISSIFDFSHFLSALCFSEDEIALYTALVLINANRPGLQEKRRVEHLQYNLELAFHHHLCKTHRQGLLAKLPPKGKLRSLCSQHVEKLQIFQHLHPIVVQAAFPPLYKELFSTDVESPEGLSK
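Drosophila Schneider cells stably carrying a metallothionein-driven Gal4 DBD–ROR gamma fusion and a UAS-Photinus luciferase reporter were exposed to compound for 1 hr, then induced with copper sulfate (700 uM final) for 20 hr at ambient temperature before luminescence reading.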
Mito fusion yeast: mitochondrial division inhibition or fusion activation; Potency, µM (doses to about 46.1 µM), hits mostly activators; S. cerevisiae fusion-defective mutant growth rescue, CellTiterGlo 48 h; 320,000 compounds, 0.23% hits; AID 485298; note: nearly all actives have a fitted effect of over 45% in size
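S. cerevisiae fusion-defective temperature-sensitive mutants (e.g. fzo1-1, mgm1-5) grown 48 h at 37C in YPEG (ethanol/glycerol non-fermentable) medium with 23 nl compound per well; growth rescue read as CellTiterGlo luminescence.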
Gal4-VP16 FLuc: inhibits Gal4-VP16 luciferase reporter, ROR gamma counter-screen. Drosophila S2 Gal4-VP16 UAS-luciferase, luminescence, 20 h. Potency, µM (top dose mostly 53.6 µM), actives largely listed as inhibitors. 310,000 compounds, 3.5% hits. AID 2546;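 note: Gal4-VP16 expression switched on by copper sulfate through the metallothionein promoter; nearly all actives have a fitted effect of over 50% in size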
Hits are given with their value; - = inactive; ? = inconclusive; . = not tested or not shown; [ ] = remark or other dose. Unless noted, calls come from the whole dose curve; as a rule, active = well fitted curve in the direction sought with a large enough effect; inconclusive = small, poorly fitted or top-dose-only effect, or another doubt; inactive = no such curve, though single readings can be large; an effect the other way counts as inactive or inconclusive.

SMILES | uPA generation | BCR signal inh | a7 integrin act | RORgamma inh | Mito fusion yeast | Gal4-VP16 FLuc
C/C(=N\NC(=O)c1ccc2c(c1)OCCO2)c1ccccc1 | - | ? | - | 5.62µM | - | 7.94µM
CCC(=O)NC(c1ccc(C)cc1)c1ccc2cccnc2c1O (stereo not given) | - | ? | - | 2.2µM | - | 2.8µM
Cc1csc(NC(=O)C2COc3ccccc3O2)n1 (stereo not given) | - | ? | - | 14µM | - | 11µM
O=C(O)c1ccccc1C(=O)NC1CCCCNC1=O (stereo not given) | - | ? | - | - | - | -
Cc1ccc(NC2=CC(=O)C(=O)c3ccccc32)cc1 | . | ? | - | ? | - | ?
O=C(Nc1nc(-c2ccccn2)cs1)c1ccc2c(c1)OCCO2 | 2.51µM | ? | - | 3.16µM | - | 10µM
COC(=O)c1ccc(C=O)cc1 | . | . | . | - | . | -
Cc1cccc(-n2c(CNC(=O)c3ccc(S(=O)(=O)N4CCCCC4)cc3)n[nH]c2=S)c1 | - | - | - | - | - | -
Fc1ccc(NC(=S)Nc2cccc3ccccc23)cc1 | - | - | - | ? | - | ?
COc1ccc(NC(=O)CSc2n[nH]c(-c3ccccn3)n2)cc1 | - | - | - | 15.8µM | - | ?
CC1CCc2nc(NC(=O)C3CC3)sc2C1 (stereo not given) | - | - | - | - | - | -
O=Cc1ccccc1C=O | . | . | . | -[10 µM] | . | -
C/C(=N/NC(=O)c1nnn(-c2nonc2N)c1COc1ccccc1)c1ccccc1Cl | - | - | - | 22µM | - | ?
N#Cc1ccc(CS(=O)(=O)c2nc3ccccc3s2)cc1 | . | . | . | - | . | -
NC(=O)N/N=C/c1cn(-c2ccccc2)nc1-c1cccnc1 | ? | - | - | - | - | -
CC(Sc1nc2cc([N+](=O)[O-])ccc2n1-c1cccc(C(F)(F)F)c1)C(=O)NC(N)=O (stereo not given) | - | - | - | 12.6µM | - | 20µM
COc1ccccc1-c1nnc2n1N=C(c1c(OC)cccc1OC)CS2 | . | . | . | - | . | -
CCc1cccc(NC(=O)c2ccc3c(=O)n4c(nc3c2)CCCCC4)c1 | - | - | - | - | - | ?
CC(CCc1ccccc1)NC(=O)CCCn1ncn2c(cc3occc32)c1=O (stereo not given) | - | - | - | - | - | -
O=C(NCC(=O)N1CCN(Cc2ccccc2)CC1)c1cc(Cl)cc([N+](=O)[O-])c1 | - | - | - | . | . | .
CSCC[C@H](NC(=O)[C@H](CC(C)C)N1CCC(NC(=O)[C@@H](NC(=O)[C@H](Cc2ccccc2)NC(=O)[C@H](CO)NC(=O)[C@H](CC(=O)O)NC(=O)[C@@H](N)CCCCN)C(C)C)C1=O)C(N)=O (stereo not given in full) | . | . | . | - | . | -
Cc1ccc(Cn2c(O)c(N=NC(=S)Nc3ccccc3F)c3ccccc32)cc1 | ? | - | - | 4µM | - | 7.1µM
O=C(Nc1nc(=O)c2ccccc2s1)c1ccccc1 | - | ? | - | 7.08µM | - | 6.31µM
O=C(/C=C\Nc1ccc2c(c1)OCO2)c1ccccn1 | - | ? | - | 1.12µM | - | 2.24µM
O=c1c2c([nH]c3ccccc13)CCCCC2 | - | ? | - | ? | - | 18µM
CCCS(=O)(=O)c1cnc(C2COc3ccccc3O2)nc1N (stereo not given) | ? | ? | - | 0.63µM | - | 1.3µM
COc1cc(C2Nc3ccc4ncccc4c3C3=C2C(=O)CCC3)cc(OC)c1O (stereo not given) | - | ? | - | 2.8µM | - | -
C/C(CC(C)(C)C1CCCCC1)=N\NC(N)=S | - | ? | - | 0.891µM | ? | 2.82µM
O=C(Nc1ccccc1C(=O)N/N=C/c1ccc(O)cc1)c1ccccc1 | 7.08µM | ? | ? | - | - | ?
Cc1[nH]c(=O)[nH]c(=O)c1S(=O)(=O)Nc1ccc(F)cc1F | - | - | - | - | - | -

Assay outcomes deposited in PubChem BioAssay by National Center for Advancing Translational Sciences (NCATS).
